Results: PubChem BioAssay (NCATS)
Unmarked numbers belong to inactive results. Inconclusive results are not listed. Calls of active or inactive are those of the source. Unless noted, calls follow the shape of the dose curve; as a rule, active = well fitted curve in either direction with a large enough effect (not every such curve was filed as active); inconclusive = small, poorly fitted or top-dose-only effect, or another doubt; inactive = flat fitted curve, though single readings scatter.

Legend:
[1] = target: Lysosomal acid glucosylceramidase (Homo sapiens) (UniProt P04062); assay: Glucocerebrosidase-p2 (AID 348; in the data active = potency below about 10 µM; also: potency is read from the fitted curve at half-maximal effect); conditions: purified GBA, blue fluorogenic substrate, 40 min
Procedure, shortened: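 Normal human glucocerebrosidase (0.2 nM) with blue fluorogenic substrate (80 uM final) in citrate/phosphate pH 5.9 with 10mM sodium taurocholate, 0.01% tween-20; 40 min RT, NaOH/glycine stop; fluorescence Ex 365/Em 440; AC50 from a titration from 0.6 nM upwards.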

[2] = target: Cytochrome P450 1A2 (Homo sapiens) (UniProt P05177); assay: p450-cyp1a2 (AID 410; calls by dose curve; also: potency is read from the fitted curve at half-maximal effect); conditions: recombinant CYP1A2, luciferin-ME demethylation, luminescence; series mostly up to 11.4 µM
Procedure, shortened: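 O-Demethylation of luciferin 6' methyl ether by human CYP1A2 is monitored as luciferase luminescence. Substrate sits at Km (100uM); enzyme is 20nM. Values are scaled to 57 uM furafylline as maximal inhibition.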

[3] = target: Glucocorticoid receptor (Homo sapiens) (UniProt P04150); assay: GR-GFP Redistribution (AID 450;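 active = compounds whose dose series gives a full or clear partial fitted curve of increased nuclear translocation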; also: potency is read from the fitted curve at half-maximal effect); conditions: U2OS GR-GFP nuclear translocation, laser cytometry, 2 h
[4] = target: Glucocorticoid receptor (Homo sapiens) (UniProt P04150); assay: GR-EFC Redistribution (AID 451; calls by dose curve; also: potency is read from the fitted curve at half-maximal effect); conditions: CHO-K1 GR-EFC translocation, beta-gal luminescence, 2 h
Procedure, shortened: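 Translocation of GR-ED fusion to nuclear EA restores b-gal, read by luminescence after 1 h room-temperature detection. Engineered CHO-K1 biosensor cells, 1,000/well, exposed 2 h at 37 C to titrations up to 46 uM final.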

[5] = target: Mitogen-activated protein kinase 10 (Mus musculus) (UniProt Q61831); assay: JNK3 AlphaScreen Assay (AID 530); conditions: JNK3 lysate, c-Jun phosphorylation; series mostly up to 11.4 µM;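 also: kinase came from lysate of stimulated human HepG2 cells; signal reports phosphorylation of biotinylated GST-cJun 1-79 at Ser73 with 10 µM ATP; % is scaled to controls: 0 for no effect and ±100 for the full control effect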
Procedure, shortened: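 qHTS titrations with 15 min compound pre-incubation before adding ATP (10 uM final). Read-out: AlphaScreen of Ser73-phosphorylated biotin-GST-cJun using HepG2 lysate JNK3 activated by IL-1β and TNFα.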

[6] = target: 3',5'-cyclic-AMP phosphodiesterase 4B (Homo sapiens) (UniProt Q07343); assay: qHTS Assay for Inhibitors of PDE-IV (AID 607; active = well fitted activation curve with a large enough effect in the main read-out, with a control signal flat, not every such curve was filed as active; also: % of control where 0% means no effect); conditions: HEK293 ACTOne CNG channel cells, membrane potential fluorescence; series mostly up to 22.9 µM
Procedure, shortened: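 The readout is membrane depolarisation from a cAMP-sensing CNG channel, detected with a potential dye at ex 535/em 590. Cells were HEK293-derived (endogenous PDE-IV) at 1000 cells/well, titrated up to 22.9 uM final.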

[7] = target: Cytochrome P450 2C19 (Homo sapiens) (UniProt P33261); assay: qHTS Assay for Inhibitors and Substrates of Cytochrome P450 2C19 (AID 899; active = well fitted curve in the direction sought with a large enough effect; an effect the other way counts as inactive or inconclusive; also: potency is read from the fitted curve at half-maximal effect; nearly all actives have a fitted effect of over 60% in size); conditions: recombinant CYP2C19, luciferin-H EGE luminescence; series mostly up to 11.4 µM
Procedure, shortened: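 Luminescence readout of luciferin formed from 10uM Luciferin-H EGE (KM level) by 5 nM CYP2C19 in 50mM KPO4. 60 min NADPH-driven reaction at 37C after 10 min compound preincubation; data scaled to 57uM ketoconazole inhibition.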

[8] = target: Cytochrome P450 3A4 (Homo sapiens) (UniProt P08684); assay: qHTS Assay for Activators of Cytochrome P450 3A4 (AID 885; active = well fitted curve in the direction sought with a large enough effect; an effect the other way counts as inactive or inconclusive; also: nearly all actives have a fitted effect of over 65% in size); conditions: recombinant CYP3A4, Luciferin-PPXE luminescence, 60 min; series mostly up to 11.4 µM
Procedure, shortened: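 Activators are scored by enhanced luminescence from CYP3A4 conversion of luciferin-PPXE (25uM, equal to KM) to luciferin, after 60 min at RT with an NADPH-regenerating system.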

[9] = NFAT Signaling Pathway (AID 444); conditions: Jurkat NFAT-bla M1, carbachol, beta-lactamase ratio, 5 h; at 7.69 µM (top of the series) unless noted;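 also: carbachol stimulus at about its EC50 of 1 µM final; % is scaled to controls: 0 for no effect and ±100 for the full control effect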
Procedure, shortened: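 Read-out: CCF4 FRET ratio (460 nm/530 nm) after 1 h RT dye loading, used for %activity and AC50 from titration series. Cells: Jurkat NFAT-β-lactamase/M1 line, treated with compound plus 1 uM carbachol for 5 h, 37 °C.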

[10] = Stat Signaling Pathway (AID 446); conditions: ME-180 SIE beta-lactamase reporter, IL-6 stimulated, 5 h; at 7.69 µM (top of the series) unless noted;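 also: ME-180 cervical cancer cells given 40 pM IL-6 alongside compound; SIE-controlled beta-lactamase reporter measured as 460/530 nm FRET emission ratio; % is scaled to controls: 0 for no effect and ±100 for the full control effect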
Procedure, shortened: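 Emission at 460 and 530 nm (excitation 405 nm) reports SIE-controlled beta-lactamase in ME-180 cells. Cells received compound with 40 pM IL-6 for 5 hrs at 37 C; data scaled between 300 pM IL-6 and 125 nM JAK-inhibitor controls.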

[11] = target: Cytochrome P450 2D6 (Homo sapiens) (UniProt P10635); assay: qHTS Assay for Inhibitors and Substrates of Cytochrome P450 2D6 (AID 891; active = well fitted curve in the direction sought with a large enough effect; an effect the other way counts as inactive or inconclusive; also: potency is read from the fitted curve at half-maximal effect; nearly all actives have a fitted effect of over 60% in size); conditions: recombinant CYP2D6, luciferin-ME EGE luminescence; series mostly up to 11.4 µM
Procedure, shortened: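 Luminescent read-out of luciferin formed by 5 nM human CYP2D6 demethylating 30 uM Luciferin-ME EGE (Km level) over 60 min at room temperature after NADPH regeneration addition. Data normalized to full inhibition by 1.43 uM quinidine.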

[12] = qHTS Assay for Identification of Small Molecule Agonists for Hypoxia Response Element Signaling Pathway (AID 914; active = well fitted activation curve with a large enough effect in the signal ratio, with a control signal flat, not every such curve was filed as active; the % refers to the signal ratio; also: % of control where 0% means no effect); conditions: ME-180 (cervical carcinoma) HRE-bla reporter, beta-lactamase ratio, CoCl2, 17 h; activation: active compounds read high
Procedure, shortened: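 Positive modulation of EC50 CoCl2-induced hypoxia response element signaling is measured in ME-180 cells with a beta-lactamase reporter. Compounds are titrated, incubation runs 17 hours, and %Activity derives from the blue/green ratio.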

Glucocorticoid receptor (Homo sapiens), sequence (P04150 whole entry, looked up, the tested form may be a part): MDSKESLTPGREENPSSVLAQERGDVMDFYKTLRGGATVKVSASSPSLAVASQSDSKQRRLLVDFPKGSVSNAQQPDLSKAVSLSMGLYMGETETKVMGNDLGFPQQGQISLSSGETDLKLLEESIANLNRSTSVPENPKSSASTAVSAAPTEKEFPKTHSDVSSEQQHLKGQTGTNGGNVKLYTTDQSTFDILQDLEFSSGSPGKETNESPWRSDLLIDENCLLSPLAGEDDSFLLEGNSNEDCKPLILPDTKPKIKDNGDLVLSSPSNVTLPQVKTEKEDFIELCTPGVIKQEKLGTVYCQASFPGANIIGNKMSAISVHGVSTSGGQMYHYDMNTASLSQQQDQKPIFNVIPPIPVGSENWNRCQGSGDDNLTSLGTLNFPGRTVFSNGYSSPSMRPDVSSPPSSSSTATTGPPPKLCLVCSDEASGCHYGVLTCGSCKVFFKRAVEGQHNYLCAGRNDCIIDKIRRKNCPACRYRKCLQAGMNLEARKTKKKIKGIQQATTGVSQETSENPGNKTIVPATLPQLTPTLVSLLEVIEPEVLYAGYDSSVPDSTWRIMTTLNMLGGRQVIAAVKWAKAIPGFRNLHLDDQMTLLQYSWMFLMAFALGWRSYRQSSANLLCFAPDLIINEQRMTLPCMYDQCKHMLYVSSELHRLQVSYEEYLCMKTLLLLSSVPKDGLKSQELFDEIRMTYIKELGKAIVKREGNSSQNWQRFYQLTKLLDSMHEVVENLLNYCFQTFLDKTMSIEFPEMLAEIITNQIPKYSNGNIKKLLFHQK
Lysosomal acid glucosylceramidase (Homo sapiens), sequence (P04062 whole entry, looked up): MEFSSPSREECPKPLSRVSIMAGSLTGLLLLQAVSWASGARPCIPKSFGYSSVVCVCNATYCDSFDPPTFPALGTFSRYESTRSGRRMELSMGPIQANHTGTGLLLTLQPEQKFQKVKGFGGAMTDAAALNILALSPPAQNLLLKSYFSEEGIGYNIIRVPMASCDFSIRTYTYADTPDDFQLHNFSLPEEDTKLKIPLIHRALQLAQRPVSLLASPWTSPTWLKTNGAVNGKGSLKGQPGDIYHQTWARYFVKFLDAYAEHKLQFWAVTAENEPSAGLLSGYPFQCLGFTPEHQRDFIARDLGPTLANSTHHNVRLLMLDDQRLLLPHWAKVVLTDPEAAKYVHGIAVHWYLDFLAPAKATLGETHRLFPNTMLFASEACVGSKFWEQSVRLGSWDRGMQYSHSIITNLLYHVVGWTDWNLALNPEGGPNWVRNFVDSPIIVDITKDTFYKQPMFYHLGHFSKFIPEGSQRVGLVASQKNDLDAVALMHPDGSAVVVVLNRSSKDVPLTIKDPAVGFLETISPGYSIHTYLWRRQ
3',5'-cyclic-AMP phosphodiesterase 4B (Homo sapiens), sequence (Q07343 whole entry, looked up): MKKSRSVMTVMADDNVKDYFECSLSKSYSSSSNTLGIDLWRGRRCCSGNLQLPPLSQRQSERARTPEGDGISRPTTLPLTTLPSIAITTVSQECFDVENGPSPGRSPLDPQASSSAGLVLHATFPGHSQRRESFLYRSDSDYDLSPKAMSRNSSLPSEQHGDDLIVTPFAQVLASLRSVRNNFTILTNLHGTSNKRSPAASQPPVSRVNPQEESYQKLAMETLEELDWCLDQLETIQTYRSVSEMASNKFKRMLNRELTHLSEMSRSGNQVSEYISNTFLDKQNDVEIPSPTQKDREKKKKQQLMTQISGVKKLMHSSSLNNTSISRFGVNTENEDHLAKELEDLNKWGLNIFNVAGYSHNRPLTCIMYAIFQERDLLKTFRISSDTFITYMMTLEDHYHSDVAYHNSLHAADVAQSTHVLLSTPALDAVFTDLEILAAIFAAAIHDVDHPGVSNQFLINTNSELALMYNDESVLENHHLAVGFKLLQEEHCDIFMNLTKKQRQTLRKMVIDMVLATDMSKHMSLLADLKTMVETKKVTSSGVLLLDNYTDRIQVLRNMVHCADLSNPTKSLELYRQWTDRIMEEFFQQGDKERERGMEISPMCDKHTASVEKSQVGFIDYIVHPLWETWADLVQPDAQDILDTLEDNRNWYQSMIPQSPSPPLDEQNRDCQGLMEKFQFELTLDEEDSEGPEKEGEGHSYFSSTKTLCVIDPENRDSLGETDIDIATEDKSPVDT
Cytochrome P450 1A2 (Homo sapiens), sequence (P05177 whole entry, looked up): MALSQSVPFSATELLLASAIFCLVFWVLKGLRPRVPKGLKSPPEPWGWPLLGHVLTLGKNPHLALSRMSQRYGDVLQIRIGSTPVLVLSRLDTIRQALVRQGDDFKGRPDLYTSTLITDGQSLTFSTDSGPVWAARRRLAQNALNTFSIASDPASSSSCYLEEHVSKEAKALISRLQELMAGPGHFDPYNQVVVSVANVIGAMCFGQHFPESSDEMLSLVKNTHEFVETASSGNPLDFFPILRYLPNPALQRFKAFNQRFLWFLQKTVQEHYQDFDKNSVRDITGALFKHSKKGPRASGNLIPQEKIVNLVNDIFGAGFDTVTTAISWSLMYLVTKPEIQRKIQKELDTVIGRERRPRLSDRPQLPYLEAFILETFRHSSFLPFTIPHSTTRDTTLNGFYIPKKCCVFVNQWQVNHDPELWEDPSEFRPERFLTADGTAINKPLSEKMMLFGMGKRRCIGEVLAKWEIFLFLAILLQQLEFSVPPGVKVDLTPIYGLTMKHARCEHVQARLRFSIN
Cytochrome P450 2D6 (Homo sapiens), sequence (P10635 whole entry, looked up): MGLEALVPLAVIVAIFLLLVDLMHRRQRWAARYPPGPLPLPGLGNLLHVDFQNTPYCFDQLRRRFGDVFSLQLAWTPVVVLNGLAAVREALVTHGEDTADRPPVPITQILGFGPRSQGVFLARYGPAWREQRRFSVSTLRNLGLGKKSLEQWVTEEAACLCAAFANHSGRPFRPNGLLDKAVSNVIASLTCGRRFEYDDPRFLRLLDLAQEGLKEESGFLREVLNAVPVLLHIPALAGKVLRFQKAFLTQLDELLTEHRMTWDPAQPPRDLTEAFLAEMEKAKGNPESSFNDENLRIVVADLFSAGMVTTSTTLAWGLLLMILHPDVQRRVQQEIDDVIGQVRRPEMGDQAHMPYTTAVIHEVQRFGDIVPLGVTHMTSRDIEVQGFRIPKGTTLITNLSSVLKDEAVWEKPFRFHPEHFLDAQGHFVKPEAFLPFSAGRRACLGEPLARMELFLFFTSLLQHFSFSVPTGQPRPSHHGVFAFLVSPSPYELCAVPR
Cytochrome P450 3A4 (Homo sapiens), sequence (P08684 whole entry, looked up): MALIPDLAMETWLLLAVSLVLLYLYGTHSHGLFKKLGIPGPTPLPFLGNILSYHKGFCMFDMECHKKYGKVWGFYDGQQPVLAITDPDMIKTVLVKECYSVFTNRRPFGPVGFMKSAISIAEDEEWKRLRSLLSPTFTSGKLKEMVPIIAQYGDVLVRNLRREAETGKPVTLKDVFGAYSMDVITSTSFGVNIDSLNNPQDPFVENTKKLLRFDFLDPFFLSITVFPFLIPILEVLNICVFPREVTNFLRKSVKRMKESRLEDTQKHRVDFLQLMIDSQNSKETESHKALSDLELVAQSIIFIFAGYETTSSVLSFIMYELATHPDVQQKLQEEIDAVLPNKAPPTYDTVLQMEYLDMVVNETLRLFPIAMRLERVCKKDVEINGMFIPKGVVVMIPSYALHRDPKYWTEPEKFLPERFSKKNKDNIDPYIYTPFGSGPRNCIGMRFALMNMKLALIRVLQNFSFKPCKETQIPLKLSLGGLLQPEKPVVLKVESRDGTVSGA
Cytochrome P450 2C19 (Homo sapiens), sequence (P33261 whole entry, looked up): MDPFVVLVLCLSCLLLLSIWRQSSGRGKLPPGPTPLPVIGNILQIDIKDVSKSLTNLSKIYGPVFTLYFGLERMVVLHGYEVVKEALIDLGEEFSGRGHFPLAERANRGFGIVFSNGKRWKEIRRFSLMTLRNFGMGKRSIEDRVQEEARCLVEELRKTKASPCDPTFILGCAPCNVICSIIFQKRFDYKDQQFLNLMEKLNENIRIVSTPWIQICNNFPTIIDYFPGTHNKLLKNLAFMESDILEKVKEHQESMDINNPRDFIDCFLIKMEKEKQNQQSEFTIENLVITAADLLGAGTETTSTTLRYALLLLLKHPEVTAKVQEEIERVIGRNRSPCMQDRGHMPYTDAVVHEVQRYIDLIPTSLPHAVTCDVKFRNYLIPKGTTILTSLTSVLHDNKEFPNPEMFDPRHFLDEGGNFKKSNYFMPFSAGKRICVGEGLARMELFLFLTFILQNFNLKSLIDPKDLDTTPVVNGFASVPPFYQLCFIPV

SMILES	Potency [1]	Potency [2]	Potency [3] [µM]	Potency [4] [µM]	Potency [5]	Potency [6]	Potency [7]	Potency [8]	activity change, negative = inhibition [9] [%]	activity, negative = inhibition [10] [%]	Potency [11]	activation [12] [%]
Oc1c(Cl)cc(C(c2cc(Cl)c(O)c(Cl)c2)C(c2cc(Cl)c(O)c(Cl)c2)c2cc(Cl)c(O)c(Cl)c2)cc1Cl	5.75 µM (active)	0.794 µM (active)	> 46	> 9.22	inactive	inactive	2.51 µM (active)					
NS(=O)(=O)c1ccc(N=Nc2cc3ccccc3c(C(=O)O)c2O)cc1	> 11.4 µM	1 µM (active)	> 46			inactive		inactive				
c1nnc(NCNc2nncs2)s1	> 11.4 µM		> 46	> 9.22	inactive	inactive			7.13	-7.18		
CCNc1ncc2nc(CCc3ccccc3)c(=O)n(-c3ccc(OC)cc3)c2n1	> 11.4 µM		> 9.22	> 46	inactive				-12.3	-3.89	0.251 µM (active)	-1.93
CSc1ccc(NC(=O)[C@H]2CCCC[C@@H]2C(=O)O)cc1	> 11.4 µM		> 46	> 9.22	inactive	inactive			4.17	3.36		
Oc1ccc(CNCc2ccccc2)c2cccnc12	> 11.4 µM		> 46	> 9.22	inactive	inactive			-26.9	10.2	1.58 µM (active)	
O=C(O)c1ccccc1-c1ccccc1C(=O)c1ccccc1	> 11.4 µM		> 46	> 9.22	inactive	inactive			5.49	2.8		
